Results filed as inconclusive are left out. A call without a number means that no potency is given here. The source made the active and inactive calls. Calls follow the shape of the dose curve; as a rule, active = well fitted inhibition curve with a large enough effect; inconclusive = small, poorly fitted or top-dose-only effect; inactive = flat fitted curve, though single readings scatter.
These compounds were tested against Aldehyde dehydrogenase, mitochondrial (Homo sapiens) (UniProt P05091) (assay: qHTS for Inhibitors of the Aldehyde Dehydrogenase Family (ALDH2) Primary screen (AID 2061308; also: nearly all actives have a fitted effect of over 55% in size)). Details: ALDH2 enzyme inhibition qHTS, 1536-well; series mostly up to 56 µM.

| Structure (SMILES) | Potency |
| --- | --- |
| Cc1ccc(NS(=O)(=O)c2ccc(Cl)cc2)cc1C | inactive |
| COc1cccc(NS(=O)(=O)c2ccc(C)cc2)c1C(=O)Nc1nc(-c2ccccc2)cs1 | inactive |
| COc1ccc2[nH]c(=O)c3c(c2c1)OC(C)(C)C=C3 | inactive |
| COc1cc(F)c(F)c(Nc2ccc(I)cc2F)c1NS(=O)(=O)C1(CC(O)CO)CC1 (stereo not given) | inactive |
| CC(=O)c1ccc(-c2csc(N3CCC(C(N)=O)CC3)n2)cc1 | inactive |
| Cc1cc(C)nc(NC(=S)N2CCN(c3ccc(C(=O)O)cc3)CC2)c1 | inactive |
| Cc1nc(-c2ccccc2C(C)C)nc(NCc2ccc(-c3cccnc3)cc2)c1C | inactive |
| CN1CCOc2cc(S(=O)(=O)N3CCN(S(=O)(=O)c4c(F)cccc4F)CC3)cnc21 | inactive |
| NC(=O)C1CCN(c2nnc(-c3ccc(Br)cc3)s2)CC1 | inactive |
| Cc1cc(C)nc(NC(=S)N2CCN(c3ccc(C(F)(F)F)cc3Cl)CC2)c1 | inactive |
| O=S1(=O)N=C(Oc2ccccc2-c2ccccc2)c2ccccc21 | inactive |
| N=c1c2c(ccn1CCc1ccccc1)Oc1ccc3ccccc3c1C2c1ccccc1 (stereo not given) | inactive |
| COc1cc(OC)cc(-c2csc(N3CCC(C(N)=O)CC3)n2)c1 | inactive |
| Cc1ccc(C(=O)Nc2ccc(N3CCOCC3)cc2)cc1 | inactive |
| Cc1nc(NCCO)c2nc(-c3ccccc3)n(CCN(C)C)c2n1 | inactive |
| CC(=O)N[C@H](C(=O)N[C@@H](C)C(=O)N[C@H](C#N)CC(=O)O)C(C)C | inactive |
| FC(F)(F)c1cccc(-c2ccc(CNc3nc(-c4ccccc4C(F)(F)F)nc4ccccc34)cc2)c1 | inactive |
| FC(F)(F)c1cccc(N2CCN(C(=S)Nc3cccnc3)CC2)c1 | inactive |
| O=C(NC1CCCc2c1cnn2-c1ccc(F)cc1F)C1CC1 (stereo not given) | inactive |
| Fc1ccccc1-c1nc(NCc2ccc(-c3cccnc3)cc2)c2ccccc2n1 | inactive |

| Structure (SMILES) | Potency |
| --- | --- |
| COc1ccc2cc3cc(C(=O)Nc4ccc(F)cc4)sc3nc2c1 | inactive |
| Cc1ccc(NS(=O)(=O)c2ccc3c(c2)N(C)CCO3)cc1C | inactive |
| O=C(Nc1ccccn1)c1sc2ccccc2c1Cl | inactive |
| O=C(OCc1c(-c2ccccc2)no[n+]1[O-])c1ccccc1 | inactive |
| Cc1ccc(S(=O)(=O)Nc2cccnc2C(=O)Nc2nc(-c3ccccc3)cs2)cc1 | inactive |
| CNC1CCC(N(Cc2ccc(OC)c(-c3ccc(C#N)cc3)c2)C(=O)c2sc3ccccc3c2Cl)CC1 (stereo not given) | inactive |
| Cc1ccc(OCCn2c(CCNC(=O)c3ccc(C#N)cc3)nc3ccccc32)cc1 | inactive |
| N#Cc1nonc1-c1ccccc1 | inactive |
| O=C(OCC#CCSc1nnc(-c2cccc3ccccc23)o1)c1cnc[nH]1 | inactive |
| FC(F)Oc1ccc(C2=Nn3c(nnc3-c3ccccc3Cl)SC2)cc1OCC1CC1 | inactive |
| Cc1cccc(C(=O)NCC(=O)OC(C(=O)Nc2cc(C(F)(F)F)ccc2Cl)c2ccccc2)c1 (stereo not given) | inactive |
| Cc1ccc(-c2c(C(=O)CF)n(CCCO)c3ncnc(N)c23)cc1 | inactive |
| Cc1cc2c(s1)c1cnn(Cc3ccc(Br)cc3)c(=O)c1n2C | inactive |
| Fc1cccc(CSc2nc3ncc(Br)cc3[nH]2)c1 | inactive |
| Cc1ccc2c(c1)/C(=C\c1cc(Cl)c(O)c(Cl)c1)C(=O)N2 | inactive |
| Cn1c2ccsc2c2cnn(Cc3ccc(F)cc3)c(=O)c21 | inactive |
| Cc1cccc(C2N=C(Nc3nc4ccccc4o3)NC3=C2C(=O)CCC3)c1 (stereo not given) | inactive |
| Cc1ccnc(NC(=S)N2CCN(c3cccc(N(C)C)c3)CC2)c1 | inactive |
| N#Cc1nc(Nc2cccc3ccccc23)nc(NC2CCCC2)n1 | inactive |
| O=C1C[C@]23C=CCN4CCC5c6cc7c(cc6N1[C@@]5(CC2)C43)OCO7 (stereo not given in full) | inactive |
